Consider 19 compounds from the antibiotic and cytotoxicity screens of Wong et al. (2023).

Screen size: about 39,000 compounds; about 500 (1.3%) were called active. The full list was thinned out, with actives kept by preference.

The subject of the assay is S. aureus RN4220. The experiment in a line: growth inhibition call (relative growth <= 0.2). Particulars: 50 µM.
In the case of `CCOC(=O)[C@H]1C/C=C/C[C@H](C(=O)OCC)C(=O)O[C@H]2[C@@H](OC)O[C@H](CO)[C@@H](OC(=O)Nc3ccc(Br)cc3)[C@@H]2OC1=O`, the growth inhibition call was “inactive”.

`C=C[C@](C)(O)CC/C=C(\C)C(=O)O[C@@H]1[C@@H](O[C@@](C)(C=C)CC/C=C(\C)C(=O)O[C@H]2C[C@@]3(C(=O)O[C@H]4OC[C@@H](O[C@H]5O[C@@H](CO)[C@@H](O)[C@@H](O[C@H]6O[C@@H](CO)[C@@H](O[C@H]7O[C@@H](CO)[C@@H](O)[C@@H](O)[C@@H]7O)[C@@H](O)[C@@H]6O)[C@@H]5O)[C@@H](O)[C@@H]4O)[C@@H](O)C[C@@]4(C)C(=CC[C@H]5[C@@]6(C)CC[C@@H](O[C@H]7O[C@@H](CO)[C@@H](O[C@H]8O[C@@H](CO)[C@@H](O)[C@@H](O[C@H]9OC[C@@H](O)[C@@H](O)[C@@H]9O)[C@@H]8O)[C@@H](O)[C@@H]7O)C(C)(C)[C@@H]6CC[C@@]54C)[C@@H]3CC2(C)C)OC[C@@H](O)[C@H]1O`: the growth inhibition call was “inactive”.

In the case of `Cn1cnc(S(=O)(=O)N2C[C@@H](O)COC[C@@H]3O[C@H](CC(=O)NC4CCCC4)CC[C@H]32)c1`, the growth inhibition call was “inactive”.

For `C[C@@H]1CN([C@H](C)CO)C(=O)Cc2cc(NC(=O)C3CCCCC3)ccc2O[C@@H]1CN(C)Cc1ccc(C(F)(F)F)cc1`, the growth inhibition call was “inactive”.

Turning to `O=C(C[C@@H]1C=C[C@@H](NS(=O)(=O)c2ccc(F)cc2)[C@H](CO)O1)N1CCC(Cc2ccccc2)CC1`, the growth inhibition call was “inactive”.

Turning to `O=C(N/N=C/c1ccc(CO)o1)c1ccccn1`, the growth inhibition call was “inactive”.

Regarding `O=C(C[C@@H]1CC[C@H]2[C@@H](COC[C@H](O)CN2C(=O)Nc2cccc(Cl)c2)O1)NCCCN1CCOCC1`, the growth inhibition call was “active”.

`NCCNc1cccc2ccccc12`: the growth inhibition call is “inactive”.

Take `CCC1OC(=O)C(C)C(=O)C(C)C(OC2OC(C)CC(N(C)C)C2O)C(C)(OC)CC(C)C(=O)C(C)C2N(CCCCn3cnc(-c4cccnc4)c3)C(=O)OC12C` (centres undefined): the growth inhibition call is “active”.

Turning to `Cc1onc(-c2ccccc2)c1C(=O)NC1C(=O)N2C1SC(C)(C)C2C(=O)[O-].[Na+]` (centres undefined), the growth inhibition call is “active”.

`O=C(C[C@@H]1CC[C@H]2[C@@H](COC[C@@H](O)CN2C(=O)Nc2cccc(Cl)c2)O1)NCCCN1CCOCC1`: the growth inhibition call is “active”.

In the case of `O=C(C[C@H]1CC[C@H]2[C@@H](COC[C@@H](O)CN2S(=O)(=O)c2ccc(Cl)cc2)O1)NCC1CCCCC1`, the growth inhibition call is “inactive”.

With `Nc1nc(/C(=N/O)C(=O)N[C@@H]2C(=O)N3C(C(=O)O)=C(/C=C4\CCN([C@@H]5CCNC5)C4=O)CS[C@H]23)ns1`, the growth inhibition call is “inactive”.

Take `CC1(C)[C@@H](OC(=O)CCC(=O)O)CC[C@@]2(C)[C@H]1CC[C@]1(C)[C@H]2C(=O)C=C2[C@@H]3C[C@@](C)(C(=O)O)CC[C@]3(C)CC[C@]21C`: the growth inhibition call was “inactive”.

Consider `[N-]=[N+]=NCCOCCNC(=O)CCCOc1ccc(CS(=O)c2nnc(-c3ccc(F)cc3)o2)nc1` (centres undefined), for which the growth inhibition call was “active”.

Regarding `CC(C)N1C[C@H](C)[C@@H](CN(C)Cc2ccc(Oc3ccccc3)cc2)Oc2c(NC(=O)C3CCN(C)CC3)cccc2C1=O`, the growth inhibition call is “inactive”.

Regarding `COc1cc(NC(=O)CCN2CCC(OC(=O)Nc3ccccc3-c3ccccc3)CC2)c(Cl)cc1CNC[C@H](O)c1ccc(O)c2nc(O)ccc12`, the growth inhibition call is “inactive”.

Take `C[C@@H]1CCCCO[C@H](CN(C)C(=O)Nc2ccccc2)[C@H](C)CN([C@H](C)CO)C(=O)c2cc(NS(=O)(=O)c3ccc(Cl)cc3)ccc2O1`: the growth inhibition call was “inactive”.

`NCc1ccccc1-n1cccn1`: the growth inhibition call was “inactive”.
